Experimental findings from PubChem BioAssay (NCI) are described below.

This is part of a sample that, as a whole, favours compounds with a hit. Of some 83,000 tested, about 20% had one in any assay.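 For each line, cells grew in 96-well plates with the test compound present at a single concentration for 48 hours.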 Values without a mark were called inactive. Calls of active or inactive are those of the source. The calls were made as follows: active = growth percent below 10; inactive = the rest.

Assay in all cases: NCI-60 one-dose screen, 48 h (100 = growth as untreated, 0 = no growth, -100 = all killed)
What all share (settings): 10 µM unless noted

For assay [1], the system named is HCT-15 colon.
Assay [2] deals with HT29 colon.
The test system of assay [3] is SNB-75 CNS.
Assay [4] relates to SNB-19 CNS.
Assay [5] has as its system U251 CNS.
Assay [6] deals with PC-3 prostate.
In assay [7] the test system is SK-MEL-5 melanoma.
The test system of assay [8] is UACC-62 melanoma.
Assay [9] concerns LOX IMVI melanoma.
In assay [10] the test system is SK-MEL-28 melanoma.
The subject of assay [11] is SK-MEL-2 melanoma.
Assay [12] concerns EKVX NSCLC.
Assay [13] has as its system SN12C renal.
The test system of assay [14] is UO-31 renal.
In assay [15] the test system is TK-10 renal.
The test system of assay [16] is ACHN renal.
Assay [17] deals with CAKI-1 renal.
Assay [18] deals with CCRF-CEM leukemia.
The subject of assay [19] is MOLT-4 leukemia.

For `c1ccc(-c2cn3c(ccc4ccccc43)n2)cc1`, the growth in assay [1] is 30.6%; in assay [2], 19.8%; in [3], 51.9%; in assay [4], 65%; in [5], 51.8%; in assay [6] it was 72.2%. The growth in assay [7] was 27.4%; in [8], 43.5%; in assay [9] it was 52.3%; in assay [10] it was 68.5%; in assay [11] it was 40.3%; in assay [12], 73.2%. Besides, the growth in assay [13] was 60.8%; in assay [14], 48.9%; in assay [15] it was 89.5%; in assay [16] it was 79.5%; in assay [17], 38.6%; in assay [18] it was 65.1%. Besides, the growth in [19] is 57.8%.

Take `C=C1C(=O)O[C@H]2[C@H]1CC/C(COC(=O)NCc1c[nH]c3ccc(F)cc13)=C\CC[C@@]1(C)O[C@@H]21`: the growth was -63.9% (active) in [1]; -50.2% (active) in assay [2]; 26.4% in assay [3]; 39.5% in assay [4]; 18.7% in [5]; 32% in assay [6]. The growth was -14.9% (active) in assay [7]; -75.1% (active) in assay [8]; -83.4% (active) in assay [9]; -62.5% (active) in [10]; 28.6% in assay [11]; 10.6% in assay [12]. Besides, the growth is -64.4% (active) in assay [13]; -99.5% (active) in [14]; -15.1% (active) in assay [15]; -84.1% (active) in [16]; -87.3% (active) in [17]; -8.32% (active) in assay [18]. The growth in assay [19] was 3.81% (active).

Take `Cc1nc(N)nc(N[C@@H](C)c2nc3cccc(NCc4ccc(C(=O)NO)cc4)c3c(=O)n2-c2ccccc2)n1`: the growth in [1] was 110%; in [2] it was 77.3%; in assay [3], 69.6%; in [4], 71.3%; in [5], 52.7%; in [6], 88%. For the same compound, the growth in assay [7] was 77.3%; in assay [8], 59.1%; in assay [9], 72.8%; in assay [10] it was 70%; in [11], 74.7%; in assay [12], 76.8%. Moreover, the growth in [13] was 84.5%; in assay [14], 68.4%; in [15] it was 80.3%; in assay [16] it was 101%; in [17], 77.5%; in assay [18], 23.2%. Besides, the growth in assay [19] was 32.9%.

Turning to `CN(C)c1ccc(C2C(C#N)=C(/N=C/c3ccccc3)Oc3c2ccc2ccccc32)cc1` (configuration not stated), the growth is 48% in [1]; 69.9% in assay [2]; -0.718% (active) in assay [3]; 74.2% in assay [4]; 74.8% in [5]; 50.7% in [6]. Moreover, the growth was 71.5% in [7]; 49.2% in assay [8]; 54.6% in [9]; 80.1% in assay [10]; 70.8% in assay [11]; 73.4% in [12]. For the same compound, the growth was 78% in [13]; 50.6% in assay [14]; 144% in assay [15]; 71.6% in assay [16]; 20.7% in [17]; 66.7% in [18]. In addition, the growth in [19] is 67.7%.

As to `COc1cccc2c1c1nc3cc(C)c(C)cc3nc1n2CCN(C)C`, the growth in [1] was 13.1%; in assay [2] it was 11%; in assay [3], 34%; in assay [4] it was 25.4%; in [5], 25.9%; in assay [6] it was 18.3%. The growth in assay [7] was 10.7%; in assay [8], 14.6%; in assay [9], 1.15% (active); in [10] it was 36%; in [11], 11%; in assay [12], 25.7%. Also, the growth in assay [13] is 16.9%; in [14], 6.86% (active); in [15], 52.1%; in [16], -12.3% (active); in [17], 9.75% (active); in [18], 27.6%. In assay [19], the growth is 10.5%.

Consider `COc1ccccc1NS(=O)(=O)c1cccc(C(=O)Nc2ccc(Br)cc2)c1`, for which the growth in assay [1] was 37.8%; in assay [2], 46.6%; in assay [3], 65.9%; in [4], 53.4%; in [5], 62%; in assay [6], 25.4%. The growth in [7] is -31.7% (active); in [8] it was 32.1%; in assay [9], 42.4%; in assay [10], 62.9%; in [11], 57.7%; in [12], 20.1%. Also, the growth in assay [13] was 51.8%; in assay [14], 27.3%; in assay [15] it was 61.5%; in [16] it was 46.2%; in assay [17] it was 27.5%; in [18] it was 40.1%. Also, in assay [19], the growth was 26.8%.

As to `O=C(/C=C(/C=C/c1csc2ccccc12)OB(F)F)/C=C/c1csc2ccccc12`, the growth in assay [1] is 11.4%; in assay [2], 15.7%; in assay [3], 16.5%; in [4] it was 48.2%; in [5] it was 17.1%; in assay [6], 20.3%. The growth was 31.5% in assay [7]; 6.2% (active) in assay [8]; -3.05% (active) in [9]; 4.8% (active) in [10]; 73.1% in assay [11]; 23.7% in assay [12]. Moreover, the growth in assay [13] was -9.88% (active); in assay [14] it was -5.1% (active); in [15], 23.7%; in [16], 7.13% (active); in assay [17], 10.1%; in assay [18], -20.5% (active). For the same compound, the growth in assay [19] is -18.6% (active).

As for `CCCOC(=O)N[C@H]1CCc2c(Cl)c(OC)c(OC)c(OC)c2-c2ccc(SC)c(=O)cc21`, the growth in assay [1] was 12.9%; in assay [2], 14.7%; in [3], 31.2%; in assay [4], 31%; in assay [5], 23.2%; in assay [6] it was 24%. Also, the growth in assay [7] was -10.3% (active); in assay [8] it was 30.9%; in assay [9], 10.7%; in [10] it was 68.8%; in [11], 48.2%; in assay [12], 48.1%. Moreover, the growth in assay [13] is 20.5%; in assay [14], 23.1%; in assay [15], 49.3%; in [16] it was 30.7%; in assay [17], 13.8%; in assay [18], 7.4% (active). In assay [19], the growth is 8.02% (active).
